CHX counter: affects cycloheximide protein synthesis inhibition readout, counter-screen; cell reporter, cycloheximide protein synthesis inhibition counterscreen; max response, %; 300,000 tested, 12% active; AID 2314; in the data active = max response mostly above about 13%, no sharp cut-off; inactive = mostly below about 14%; note: read at 38.3 µM for the half of the compounds with a filed dose; 0% is about no effect
FMDV inh: blocks foot and mouth disease virus; FMDV antiviral cell-based qHTS; Potency, µM (highest dose often 57.9 µM), for the others: at the top dose activity change, negative = inhibition, hits mostly inhibitors; 410,000 tested, 1.2% active; AID 1159524; calls by dose curve; tested in HEK293T cells; note: read-out not given here; potency is the fitted concentration of half-maximal effect; % is set by controls: 0 for no effect and ±100 for the full control effect; nearly all actives have a fitted effect of over 45% in size
Sm TGR block: blocks Schistosoma mansoni thioredoxin glutathione reductase; Q962Y6; purified TGR, DTNB reduction, TNB absorbance 405 nm; Potency, µM (series often up to 114 µM), for inactives: at the highest dose activity change, negative = inhibition, hits mostly inhibitors; 360,000 tested, 3% active; AID 485364; active = well fitted inhibition curve with a large enough effect; inconclusive = small, poorly fitted or top-dose-only effect; inactive = no such curve, though single readings can be large or run the other way; note: potency is the fitted concentration of half-maximal effect; % is set by controls: 0 for no effect and ±100 for the full control effect; nearly all actives have a fitted effect of over 60% in size
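TGR 20 nM + NADPH 100 uM (dispensed conc.), cpd preinc 15 min RT; start with NADPH (500 uM addition) then DTNB (15 mM addition). Kinetic TNB absorbance, 405 nm filter. Four-parameter Hill fit across titration.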
Shiga toxin inh: inhibitors of Shiga toxin in Vero cells | Vero cells, Shiga toxin protein synthesis inhibition reporter | inhibition, % at 38.7 µM | 290,000 tested, 9.2% active | AID 2315; in the data active = inhibition mostly above about 28%, no sharp cut-off; inactive = mostly below about 43%; note: 0% is about no effect
The depositor's hits bear a star; ? = inconclusive; / = no result shown; + = active, no number. Only some compounds are listed: those with a hit (about 12% of all), similar ones and a draw of the others.

SMILES	CHX counter	FMDV inh	Sm TGR block	Shiga toxin inh
CC(=O)N1CCc2nc3sc(C(=O)Nc4ccc(Cl)cc4F)c(N)c3c(C(F)(F)F)c2C1	/	-11.3%	-2.3%	/
Cc1cccc(-c2noc(Cc3ccccc3)n2)c1	55.7*	/	8.0%	99.8*
CCCn1c(CCC(=O)O)ccc1-c1cccs1	8.4	-3.8%	3.55µM*	3.2
O=C(NCc1ccccc1)c1cccnc1	1.0	-10.4%	4.9%	-8.9
O=C(Cn1c(-c2cccs2)cc2cc(Cl)ccc21)N1CCN(c2ccccc2F)CC1	/	8.4%	-2.8%	/
COc1ccc(OC)c(S(=O)(=O)N2CCC(c3ccncc3)CC2)c1	/	0.0%	-9.3%	/
CCOc1ccc(OCC)c(NC(=O)C2C3C=CC(O3)C2C(=O)O)c1 (stereo not given)	/	-5.2%	/	/
COc1ccc2nc(-c3ccccn3)[nH]c2c1	36.2*	29.8%	6.1%	59.3*
Cc1ccccc1C(=O)NC(=S)Nc1ncccn1	18.4*	36.4%	11.3%	46.8
COc1cc(C)nc(N2CCCC(C(=O)NC3CCC(C)CC3)C2)n1 (stereo not given)	31.9*	/	0.0%	123.1
COc1ccc(-c2n(CC(=O)OC3CC(C)CCC3C(C)C)c3ccccc3[n+]2C)cc1 (stereo not given)	-6.9	5.01µM*	?	10.3
CCCOc1ccc(C(=O)NCc2ccco2)cc1	35.3*	41.6%	1.1%	74.2*
Cn1cc(-c2nc3cncnc3n(Cc3ccc(F)cc3)c2=O)c2ccccc21	/	-12.6%	/	/
CCCCC/C=C\C/C=C\C/C=C\C/C=C\CCCC(=O)O	/	?	17.8µM*	/
Cc1cc(C)nc(SCc2cn3cc(Cl)ccc3n2)n1	6.6	34.4%	-8.0%	45.4
O=C(Nc1nc2ccccc2[nH]1)c1cccc(F)c1	23.9*	-15.4%	7.9%	58.0*
Clc1ccc(-c2csc(-c3nc(-c4ccc(Br)s4)cs3)n2)cc1	/	-7.7%	-0.3%	/
Cc1c(NC(=O)Nc2cccs2)cccc1[N+](=O)[O-]	12.2*	14.9%	-19.6%	32.3
Fc1ccc(-c2csc(-c3cccnc3)n2)cc1F	22.5	19.4%	7.3%	60.9*
CCN(CC)C(=O)c1c(C)[nH]c(=S)c(C#N)c1-c1ccco1	-1.0	-11.8%	14.1µM*	-21.1
Cc1ccc(/C=N/N2C(=O)c3ccccc3NC2c2ccc(C)cc2)cc1 (stereo not given)	81.7*	31.5%	-2.6%	95.6*
CS(=O)(=O)c1ccc(-c2csc(-c3cccnc3)n2)cc1	39.1*	5.0%	7.8%	54.0
C/C(=N\N1C(=O)c2ccccc2NC1c1ccco1)c1ccccc1O (stereo not given)	32.2*	10.8%	2.1%	64.5*
CCOc1ccc(S(=O)(=O)N(CC(=O)N/N=C/c2ccc(-c3ccc([N+](=O)[O-])cc3)o2)c2ccccc2)cc1	13.5	-1.8%	-26.4%	36.7
CCOc1ccc(Nc2cc(C)c3ccccc3n2)cc1	49.0*	32.9%	7.4%	93.9*
SMILES	CHX counter	FMDV inh	Sm TGR block	Shiga toxin inh
CN1C(=O)c2cccc(N(C)C)c2C1=O	-2.6	-6.2%	0.8%	24.2
CCOC(=O)/C(C#N)=C/Nc1ccccc1OC	25.2*	39.9%	6.6%	43.1*
COc1ccc(CNC(=O)c2cnn(-c3nccc(-c4ccco4)n3)c2C)cc1OC	/	35.0%	/	/
Cc1ccc(NC(=O)Cn2cc(C(=O)C3CCCCC3)c3ccccc32)c(C)c1	/	-18.1%	-7.4%	/
COc1cn(CC(=O)Nc2c(C)cc(C)cc2C)c(CN2CCCCC2)cc1=O	/	-2.3%	-0.6%	/
CO/N=C/CC(=O)c1cnc(-c2ccc(Cl)cc2)s1	21.9*	7.2%	1.1%	72.9*
N#C/C(=C\c1c[nH]c2ccccc12)C(N)=O	9.0*	19.5%	-19.6%	27.3
CN1CCN(P(=O)(c2ccccc2)c2nc3ccccc3s2)CC1 (stereo not given)	-0.6	/	-26.1%	0.4
CCCCN1C(=O)C(=O)NC[C@H]1Cc1cccc2ccccc12	/	-9.4%	/	/
COc1ccc(C(=O)N[C@H](C(=O)Nc2nc3ccccc3[nH]2)C(C)C)cc1	36.7*	14.2%	-2.3%	75.7*
Cc1cccc(OCC(=O)Nc2ccc3c(c2)OCCO3)c1	61.8*	33.4%	3.6%	111.4*
COc1ccccc1NC(=O)c1c(C)nn(-c2ccccc2)c1Cl	14.2*	2.7%	-7.1%	12.8
CC(C)=CCc1c(O)ccc2c1OC(c1ccc(O)c(O)c1)CC2=O (stereo not given)	14.1*	?	56.2µM*	4.2
Cc1ccccc1C(=O)NC(=S)NCC(=O)c1ccccc1	-3.0	25.6%	0.4%	-14.7
O=C1CC(=Nc2ccccc2)NN1c1ccccc1	13.6*	-17.4%	9.2%	-2.4
Cc1cc(-c2nnc(CCC(=O)N3CCN(Cc4cccc(F)c4)CC3)o2)c(C)o1	19.0*	8.2%	?	42.3*
Cc1cncn1CCc1nc2c3ccccc3nc(SCC(=O)Nc3ccccc3F)n2n1	/	-9.1%	-3.3%	/
Cc1cc(C(=O)Nc2cnc3ccccc3c2)ccc1[N+](=O)[O-]	53.1*	58.7%	-1.6%	131.0*
Cc1ccc(C)c(S(=O)(=O)c2cnc(SCC(=O)Nc3ccc(F)cc3F)[nH]c2=O)c1	/	-22.3%	-6.6%	/
CN(C)c1oc(/C=C/c2ccc(F)cc2)nc1C#N	/	19.3%	-1.6%	/
COCCCn1c(CCC(=O)O)ccc1-c1cccs1	-4.4	-11.3%	8.91µM*	11.7
CS(=O)(=O)N1N=C(c2ccco2)CC1c1ccc(Cl)cc1 (stereo not given)	30.2*	56.2%	?	18.0
O=C(Oc1ccccc1F)c1nc(SCc2ccc(F)cc2)ncc1Cl	/	-18.2%	0.6%	/
COc1ccc(N2CCN(C3(c4ccccc4)C(=O)c4ccccc4C3=O)CC2)cc1	/	-1.8%	10.2%	/
COc1cc(Nc2nc(SCc3ccccc3Cl)nc3ccccc23)cc(OC)c1	/	-21.5%	1.5%	/
CCC1CN(CCNC(=O)c2cccc3nccnc23)Cc2cc(OC)ccc2O1 (stereo not given)	/	-11.4%	/	/
COc1ccc2nc(N(Cc3cccnc3)C(=O)c3ccco3)sc2c1	/	35.1%	4.7%	/
O=C(CCc1nnc(CCCCc2ccccc2)o1)N1CCCC(O)C1 (stereo not given)	12.9*	6.7%	-4.2%	38.3
COc1ccc(OCc2n(CC(=O)OC3CC(C)CCC3C(C)C)c3ccccc3[n+]2C)cc1 (stereo not given)	-8.0	?	7.0%	-20.2
COc1ccc(CCNC(=O)C(=O)NCC(c2cccs2)S(=O)(=O)c2cccs2)cc1 (stereo not given)	/	?	28.2µM*	/

From PubChem BioAssay
